# From the supplement of paper PMC10849652
# The full data set covers some 7,900 targets. This sample favours those with a hit. About 0.6% of all pairs of compound and target were hits. A number with no mark means an inactive call.
# Compound: Cc1ccc(-n2nc(C(C)(C)C)cc2NC(=O)Nc2ccc(OCCN3CCOCC3)c3ccccc23)cc1 [doramapimod]
# Experiment: log2 fold change, soluble protein after heating vs DMSO (PISA); higher = thermal stabilisation; K562 cells, 10 uM, 30 min; active = over 0.2 and 3.5 SD of the protein, either way, in both replicates (recomputed)
# In short: (§1)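 Quantification of soluble protein used TMTpro 16plex LC-MS/MS, with channel sums equalised. Samples were the supernatant after 21,000xg for 90 min of pooled aliquots from K562 cells (2×10^6 cells/mL) treated with 10 μM compound for 30 min, heated for 3 min over 48°C-58°C, and extracted in PBS with 0.5% NP-40 at 4°C. Values, from duplicates, describe thermal stability against control samples on a log2 fold-change scale.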
# Sequence of UniProt O75909 (O75909 whole entry, looked up): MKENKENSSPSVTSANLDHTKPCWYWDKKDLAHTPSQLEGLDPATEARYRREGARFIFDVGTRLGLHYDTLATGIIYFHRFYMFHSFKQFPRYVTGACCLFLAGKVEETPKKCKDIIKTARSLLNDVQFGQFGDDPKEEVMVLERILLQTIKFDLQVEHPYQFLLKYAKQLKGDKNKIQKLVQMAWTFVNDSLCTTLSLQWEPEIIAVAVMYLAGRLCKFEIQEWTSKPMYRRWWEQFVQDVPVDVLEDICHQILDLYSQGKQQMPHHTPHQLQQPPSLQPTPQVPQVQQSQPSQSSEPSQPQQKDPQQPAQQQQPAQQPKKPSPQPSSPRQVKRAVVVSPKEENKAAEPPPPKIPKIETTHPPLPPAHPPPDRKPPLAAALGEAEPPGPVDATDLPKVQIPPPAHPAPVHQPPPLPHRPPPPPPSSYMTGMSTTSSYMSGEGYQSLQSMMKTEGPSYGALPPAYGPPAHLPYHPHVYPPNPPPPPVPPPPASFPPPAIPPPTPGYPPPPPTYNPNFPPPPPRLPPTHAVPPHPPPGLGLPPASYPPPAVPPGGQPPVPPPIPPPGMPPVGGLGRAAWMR
# Sequence of UniProt Q16740 (Q16740 whole entry, looked up): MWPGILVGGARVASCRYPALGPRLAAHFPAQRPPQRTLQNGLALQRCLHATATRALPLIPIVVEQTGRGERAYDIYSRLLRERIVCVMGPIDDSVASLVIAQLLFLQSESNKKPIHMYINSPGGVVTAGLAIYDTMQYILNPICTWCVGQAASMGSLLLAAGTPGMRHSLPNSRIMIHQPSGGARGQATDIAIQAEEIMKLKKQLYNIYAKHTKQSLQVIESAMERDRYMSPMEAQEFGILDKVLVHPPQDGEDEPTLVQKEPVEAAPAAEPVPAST
# Sequence of UniProt Q9P0B6 (Q9P0B6 whole entry, looked up): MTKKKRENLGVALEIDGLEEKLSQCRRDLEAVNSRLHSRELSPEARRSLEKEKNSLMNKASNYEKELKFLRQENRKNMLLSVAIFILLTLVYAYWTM
# Sequence of UniProt Q9UKF6 (Q9UKF6 whole entry, looked up): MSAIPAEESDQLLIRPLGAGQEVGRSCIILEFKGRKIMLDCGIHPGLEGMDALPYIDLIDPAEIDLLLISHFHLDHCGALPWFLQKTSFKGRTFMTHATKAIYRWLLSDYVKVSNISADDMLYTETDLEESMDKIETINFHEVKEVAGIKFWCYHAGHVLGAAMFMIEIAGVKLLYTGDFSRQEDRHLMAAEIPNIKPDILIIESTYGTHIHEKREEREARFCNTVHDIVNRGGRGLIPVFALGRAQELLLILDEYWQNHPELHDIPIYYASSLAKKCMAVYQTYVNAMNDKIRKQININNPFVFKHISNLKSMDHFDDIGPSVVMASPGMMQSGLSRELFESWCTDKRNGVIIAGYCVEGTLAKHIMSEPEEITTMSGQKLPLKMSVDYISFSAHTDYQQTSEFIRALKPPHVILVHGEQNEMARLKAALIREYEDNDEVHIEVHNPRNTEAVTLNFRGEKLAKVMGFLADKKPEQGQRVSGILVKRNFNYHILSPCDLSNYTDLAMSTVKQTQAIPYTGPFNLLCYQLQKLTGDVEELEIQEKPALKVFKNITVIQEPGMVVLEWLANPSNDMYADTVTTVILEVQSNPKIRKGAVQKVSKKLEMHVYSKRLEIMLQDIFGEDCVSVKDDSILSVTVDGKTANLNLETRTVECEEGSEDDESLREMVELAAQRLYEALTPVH
# Sequence of UniProt P61024 (P61024 whole entry, looked up): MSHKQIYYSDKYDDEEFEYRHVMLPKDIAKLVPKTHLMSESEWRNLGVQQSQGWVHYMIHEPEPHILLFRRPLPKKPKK
# Sequence of UniProt Q13137 (Q13137 whole entry, looked up): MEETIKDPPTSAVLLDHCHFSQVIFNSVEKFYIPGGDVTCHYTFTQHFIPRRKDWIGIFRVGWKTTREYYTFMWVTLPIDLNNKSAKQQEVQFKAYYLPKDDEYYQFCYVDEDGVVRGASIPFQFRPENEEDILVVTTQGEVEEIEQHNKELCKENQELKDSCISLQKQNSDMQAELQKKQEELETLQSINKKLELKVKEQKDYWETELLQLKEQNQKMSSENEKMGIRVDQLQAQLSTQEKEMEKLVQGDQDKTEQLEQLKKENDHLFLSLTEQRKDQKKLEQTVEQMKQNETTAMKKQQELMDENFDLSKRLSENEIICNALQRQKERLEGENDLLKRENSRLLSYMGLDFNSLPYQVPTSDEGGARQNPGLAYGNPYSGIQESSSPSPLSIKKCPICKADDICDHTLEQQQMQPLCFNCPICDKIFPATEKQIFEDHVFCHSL
# Sequence of UniProt Q96JM3 (Q96JM3 whole entry, looked up): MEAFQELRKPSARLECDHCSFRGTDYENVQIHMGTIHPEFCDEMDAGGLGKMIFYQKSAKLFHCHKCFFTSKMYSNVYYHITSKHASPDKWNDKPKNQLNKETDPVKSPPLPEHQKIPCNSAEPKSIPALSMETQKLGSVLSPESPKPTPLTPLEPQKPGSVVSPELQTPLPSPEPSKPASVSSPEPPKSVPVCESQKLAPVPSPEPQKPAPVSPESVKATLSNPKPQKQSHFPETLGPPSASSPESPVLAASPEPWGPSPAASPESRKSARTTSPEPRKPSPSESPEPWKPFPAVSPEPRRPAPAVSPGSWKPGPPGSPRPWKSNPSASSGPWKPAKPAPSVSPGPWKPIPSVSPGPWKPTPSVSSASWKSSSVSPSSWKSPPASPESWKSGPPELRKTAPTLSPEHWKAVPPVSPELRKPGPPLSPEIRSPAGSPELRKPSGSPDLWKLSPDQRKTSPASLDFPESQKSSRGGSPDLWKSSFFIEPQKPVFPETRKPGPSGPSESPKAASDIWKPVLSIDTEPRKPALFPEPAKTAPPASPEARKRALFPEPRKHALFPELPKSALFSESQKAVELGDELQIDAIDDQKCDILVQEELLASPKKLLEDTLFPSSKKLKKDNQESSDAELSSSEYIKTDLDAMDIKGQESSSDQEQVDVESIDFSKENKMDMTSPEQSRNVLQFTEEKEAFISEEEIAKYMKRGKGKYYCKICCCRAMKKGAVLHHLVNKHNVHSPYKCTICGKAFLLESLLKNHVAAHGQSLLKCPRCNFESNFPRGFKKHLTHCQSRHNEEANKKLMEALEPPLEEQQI
# Sequence of UniProt Q9HAW4 (Q9HAW4 whole entry, looked up): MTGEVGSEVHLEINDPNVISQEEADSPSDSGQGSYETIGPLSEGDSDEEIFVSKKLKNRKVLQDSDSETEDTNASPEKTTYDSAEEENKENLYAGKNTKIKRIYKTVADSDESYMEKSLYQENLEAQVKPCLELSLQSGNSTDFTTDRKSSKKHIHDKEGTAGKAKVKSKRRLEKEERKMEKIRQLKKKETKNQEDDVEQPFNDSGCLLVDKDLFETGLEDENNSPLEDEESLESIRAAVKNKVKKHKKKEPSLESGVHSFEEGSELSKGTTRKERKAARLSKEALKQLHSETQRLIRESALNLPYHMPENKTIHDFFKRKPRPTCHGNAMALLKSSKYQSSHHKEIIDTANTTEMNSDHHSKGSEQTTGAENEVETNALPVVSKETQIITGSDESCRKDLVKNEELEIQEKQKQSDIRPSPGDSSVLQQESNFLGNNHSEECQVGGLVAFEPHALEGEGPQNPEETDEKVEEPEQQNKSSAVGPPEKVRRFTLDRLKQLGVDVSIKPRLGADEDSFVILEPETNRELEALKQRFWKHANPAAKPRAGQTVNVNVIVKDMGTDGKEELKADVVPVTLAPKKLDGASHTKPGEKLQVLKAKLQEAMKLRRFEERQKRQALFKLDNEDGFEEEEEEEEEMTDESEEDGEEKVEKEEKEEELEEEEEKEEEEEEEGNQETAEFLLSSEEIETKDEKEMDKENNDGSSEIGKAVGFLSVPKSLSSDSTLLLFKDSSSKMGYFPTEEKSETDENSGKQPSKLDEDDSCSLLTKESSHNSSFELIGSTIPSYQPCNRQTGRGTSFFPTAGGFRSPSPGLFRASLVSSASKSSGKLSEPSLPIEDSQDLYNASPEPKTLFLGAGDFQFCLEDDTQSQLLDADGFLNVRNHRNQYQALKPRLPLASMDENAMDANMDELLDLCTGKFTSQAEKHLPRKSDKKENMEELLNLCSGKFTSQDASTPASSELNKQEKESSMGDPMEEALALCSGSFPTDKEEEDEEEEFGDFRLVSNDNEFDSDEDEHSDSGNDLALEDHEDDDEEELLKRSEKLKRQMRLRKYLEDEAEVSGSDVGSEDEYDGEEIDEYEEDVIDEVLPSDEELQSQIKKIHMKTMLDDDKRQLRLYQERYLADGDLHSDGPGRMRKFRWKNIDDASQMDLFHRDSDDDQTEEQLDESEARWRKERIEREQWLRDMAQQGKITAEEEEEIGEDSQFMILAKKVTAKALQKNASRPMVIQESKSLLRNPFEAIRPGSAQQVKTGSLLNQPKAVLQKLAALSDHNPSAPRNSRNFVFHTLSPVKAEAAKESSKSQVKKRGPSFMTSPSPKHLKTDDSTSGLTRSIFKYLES
# Sequence of UniProt P50750 (P50750 whole entry, looked up): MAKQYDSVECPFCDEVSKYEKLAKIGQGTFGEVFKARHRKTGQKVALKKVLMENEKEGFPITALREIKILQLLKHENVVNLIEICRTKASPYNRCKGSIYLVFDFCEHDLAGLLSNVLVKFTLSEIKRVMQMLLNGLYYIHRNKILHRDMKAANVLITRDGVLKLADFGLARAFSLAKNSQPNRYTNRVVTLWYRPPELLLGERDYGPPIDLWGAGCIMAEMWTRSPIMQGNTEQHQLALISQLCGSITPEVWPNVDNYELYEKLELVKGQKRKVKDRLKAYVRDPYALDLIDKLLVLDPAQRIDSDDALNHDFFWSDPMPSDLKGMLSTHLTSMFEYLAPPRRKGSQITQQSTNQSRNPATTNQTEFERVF
# Sequence of UniProt Q86X83 (Q86X83 whole entry, looked up): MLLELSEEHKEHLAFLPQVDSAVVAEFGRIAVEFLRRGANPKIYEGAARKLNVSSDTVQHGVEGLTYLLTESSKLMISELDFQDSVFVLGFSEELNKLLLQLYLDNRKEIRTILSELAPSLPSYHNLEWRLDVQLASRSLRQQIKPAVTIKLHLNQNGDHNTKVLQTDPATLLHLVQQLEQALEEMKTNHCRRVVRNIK
row,Target,log2 fold change
1,CKS1B (UniProt P61024),-0.026
2,CHEK1 (UniProt O14757),-0.009
3,CLPP (UniProt Q16740),0.003
4,CDK9 isoform 2 (UniProt P50750),0.066
5,CHAMP1 (UniProt Q96JM3),-0.003
6,CCDC167 (UniProt Q9P0B6),0.034
7,CALCOCO2 isoform 4 (UniProt Q13137),-0.002
8,CPSF3 (UniProt Q9UKF6),0
9,CLASP2 isoform 3 (UniProt O75122),-0.007
10,CLSPN (UniProt Q9HAW4),0.001
11,COMMD2 (UniProt Q86X83),-0.012
12,CLCN3 (UniProt P51790),-0.03
13,CCNK isoform 4 (UniProt O75909),0.157

# Compound: Cc1ccc(C(=O)N(CCCN)[C@@H](c2nc3cc(Cl)ccc3c(=O)n2Cc2ccccc2)C(C)C)cc1 [ispinesib]
# Experiment: as above
# In short: as §1
row,Target,log2 fold change
1,C9orf64 (UniProt Q5T6V5),-0.207
2,CELF2 isoform 3 (UniProt O95319),-0.066
3,CAMSAP1 isoform 3 (UniProt Q5T5Y3),-0.124
4,CNOT4 isoform 6 (UniProt O95628),0.066
5,CSTF2 (UniProt P33240),0.068
6,CBX5 (UniProt P45973),0.092
7,CHD3 isoform 3 (UniProt Q12873),-0.193
8,CCDC9 (UniProt Q9Y3X0),-0.215
9,CHERP (UniProt Q8IWX8),-0.004
10,COQ9 (UniProt O75208),-0.055
11,CPQ (UniProt Q9Y646),0.011
12,CD81 (UniProt P60033),0.207
13,CDK6 (UniProt Q00534),0.024
14,CHMP4C (UniProt Q96CF2),-0.079
15,CHAC2 (UniProt Q8WUX2),0.071
16,CSNK2B (UniProt P67870),0.016
17,CBR1 (UniProt P16152),0.194
18,CRKL (UniProt P46109),0.046

row,Target,log2 fold change
1,CHD4 isoform 2 (UniProt Q14839),-0.05
2,COA6 isoform 2 (UniProt Q5JTJ3),0.035
3,CNDP2 (UniProt Q96KP4),-0.099
4,CETN2 (UniProt P41208),0.084
5,CAMKK2 (UniProt Q96RR4),-0.204
6,CKS1B (UniProt P61024),0.224
7,CHEK1 (UniProt O14757),0.039
8,CLPP (UniProt Q16740),0.105
9,CDK9 isoform 2 (UniProt P50750),-0.013
10,CHAMP1 (UniProt Q96JM3),-0.185
11,CCDC167 (UniProt Q9P0B6),-0.344 (active)
12,CALCOCO2 isoform 4 (UniProt Q13137),-0.262
13,CPSF3 (UniProt Q9UKF6),-0.003
14,CLASP2 isoform 3 (UniProt O75122),-0.054
15,CLSPN (UniProt Q9HAW4),0.107
16,COMMD2 (UniProt Q86X83),0.014
17,CLCN3 (UniProt P51790),-0.549 (active)
18,CCNK isoform 4 (UniProt O75909),0.03

# Compound: Cc1ccc(NC(=O)c2ccc(CN3CC[C@H](N(C)C)C3)c(C(F)(F)F)c2)cc1Nc1nccc(-c2cncnc2)n1 [bafetinib]
# Experiment: as above
# In short: as §1
row,Target,log2 fold change
1,C9orf64 (UniProt Q5T6V5),0.031
2,CELF2 isoform 3 (UniProt O95319),0.014
3,CAMSAP1 isoform 3 (UniProt Q5T5Y3),-0.019
4,CNOT4 isoform 6 (UniProt O95628),-0.088
5,CSTF2 (UniProt P33240),-0.05
6,CBX5 (UniProt P45973),-0.019
7,CHD3 isoform 3 (UniProt Q12873),0.01
8,CCDC9 (UniProt Q9Y3X0),-0.011
9,CHERP (UniProt Q8IWX8),0.057
10,COQ9 (UniProt O75208),-0.124
11,CPQ (UniProt Q9Y646),-0.207 (active)
12,CD81 (UniProt P60033),0.089
13,CDK6 (UniProt Q00534),-0.017
14,CHMP4C (UniProt Q96CF2),-0.01
15,CHAC2 (UniProt Q8WUX2),-0.052
16,CSNK2B (UniProt P67870),0.036
17,CBR1 (UniProt P16152),0
18,CRKL (UniProt P46109),-1.41 (active)

row,Target,log2 fold change
1,CHD4 isoform 2 (UniProt Q14839),0.068
2,COA6 isoform 2 (UniProt Q5JTJ3),-0.093
3,CNDP2 (UniProt Q96KP4),-0.03
4,CETN2 (UniProt P41208),-0.029
5,CAMKK2 (UniProt Q96RR4),0.04
6,CKS1B (UniProt P61024),-0.065
7,CHEK1 (UniProt O14757),-0.053
8,CLPP (UniProt Q16740),0.025
9,CDK9 isoform 2 (UniProt P50750),0.039
10,CHAMP1 (UniProt Q96JM3),-0.134
11,CCDC167 (UniProt Q9P0B6),-0.024
12,CALCOCO2 isoform 4 (UniProt Q13137),-0.647 (active)
13,CPSF3 (UniProt Q9UKF6),-0.052
14,CLASP2 isoform 3 (UniProt O75122),0.016
15,CLSPN (UniProt Q9HAW4),-0.071
16,COMMD2 (UniProt Q86X83),0.162
17,CLCN3 (UniProt P51790),-0.112
18,CCNK isoform 4 (UniProt O75909),0.106
